# From the supplement of paper PMC4206461
# Unmarked numbers belong to inactive results.
# Tests used:
# [1] = tested on: Pseudomonas aeruginosa PA14 dppA1-A5 penta mutant + pBBR5.DppA1 (PA14_58350); test: respiration area under curve with compound as sole nitrogen source, 24 h (OmniLog AUC (arbitrary units)); higher = more respiration / better utilisation as nitrogen source, active = 2000 or more
# Description: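 Biolog Phenotype MicroArray plates PM6-PM8: each di/tripeptide is the sole nitrogen source. Tetrazolium reduction was read in the OmniLog for 24 h at 37°C and summarised as area under the respiration curve (arbitrary units). Values below 2000 count as no respiration. Strain is the SBP penta mutant complemented with DppA1 on a plasmid under its native promoter. Lys/His/Cys peptides are excluded.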
# [2] = tested on: Pseudomonas aeruginosa PA14 wild type; test: as above
# Description: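 Biolog Phenotype MicroArray plates PM6-PM8: each di/tripeptide is the sole nitrogen source (IF-0 medium with succinate/ferric citrate and dye mix A). Tetrazolium reduction was read in the OmniLog every 15 min for 24 h at 37°C and summarised as area under the respiration curve (arbitrary units). The paper counts values below 2000 as no respiration and above 8000 as solid respiration. Replicate datasets are averaged.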
# [3] = tested on: Pseudomonas aeruginosa PA14 dppBCDF deletion mutant; test: respiration area under curve with compound as sole nitrogen source, 24 h (OmniLog AUC (arbitrary units)); higher = more respiration / better utilisation as nitrogen source, active = 2000 or more; extreme values may be limits of the assay
# Description: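 Biolog Phenotype MicroArray plates PM6-PM8: each di/tripeptide is the sole nitrogen source. Tetrazolium reduction was read in the OmniLog every 15 min for 24 h at 37°C and summarised as area under the respiration curve (arbitrary units). Values below 2000 count as no respiration. Strain is the dipeptide ABC transporter deletion mutant.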
Structure (SMILES),respiration area under curve [1],respiration area under curve [2],respiration area under curve [3]
C[C@H](N)C(=O)N[C@@H](Cc1ccccc1)C(=O)O (plate: PM6),6990 (active),7710 (active),5070 (active)
CC(C)CC(N)C(=O)NC(Cc1c[nH]c2ccccc12)C(=O)O (stereo unspecified) (plate: PM7),8370 (active),8750 (active),7610 (active)
CC[C@H](C)[C@H](N)C(=O)N[C@@H](Cc1ccc(O)cc1)C(=O)O (plate: PM6),655,2310 (active),11
CC(NC(=O)C(N)CC(=O)O)C(=O)O (stereo unspecified) (plate: PM8),6890 (active),–,12.2
CSCC[C@H](N)C(=O)N[C@H](C(=O)O)C(C)C (plate: PM7),3360 (active),–,1430
CSCC[C@H](N)C(=O)N[C@@H](CCC(N)=O)C(=O)O (plate: PM7),8220 (active),9160 (active),3640 (active)
N[C@@H](CC(=O)O)C(=O)N[C@@H](Cc1ccccc1)C(=O)O (plate: PM6),1720,–,15.5
CC(C)C[C@@H](N)C(=O)N[C@H](CC(C)C)C(=O)O (plate: PM8),0,0,0
N[C@@H](Cc1ccc(O)cc1)C(=O)N[C@@H](Cc1ccccc1)C(=O)O (plate: PM7),6470 (active),–,3450 (active)
CC(C)[C@H](NC(=O)[C@H](C)N)C(=O)O (plate: PM8),7610 (active),9240 (active),700
C[C@@H](O)[C@H](N)C(=O)N[C@@H](CCC(N)=O)C(=O)O (plate: PM8),10400 (active),–,454
CC(C)C[C@H](N)C(=O)N[C@@H](CCCN=C(N)N)C(=O)O (plate: PM6),8260 (active),–,8540 (active)
CSCC[C@H](NC(=O)[C@@H](N)[C@@H](C)O)C(=O)O (plate: PM7),2920 (active),–,204
CC(C)[C@H](N)C(=O)N[C@@H](CC(N)=O)C(=O)O (plate: PM7),10400 (active),–,5280 (active)
NC(N)=NCCC[C@H](NC(=O)[C@@H]1CCCN1)C(=O)O (plate: PM8),10300 (active),12100 (active),7840 (active)
CC[C@H](C)[C@H](N)C(=O)NCC(=O)O (plate: PM6),2560 (active),4940 (active),0
N[C@@H](Cc1ccccc1)C(=O)N[C@@H](CCC(=O)O)C(=O)O (plate: PM8),2880 (active),2920 (active),0
CC(C)[C@H](N)C(=O)N[C@@H](Cc1ccccc1)C(=O)O (plate: PM8),5560 (active),–,3500 (active)
CC(C)C[C@H](N)C(=O)N[C@@H](C)C(=O)O (plate: PM6),7500 (active),–,7270 (active)
C[C@H](NC(=O)[C@@H](N)Cc1ccc(O)cc1)C(=O)O (plate: PM7),10300 (active),–,8840 (active)
N[C@@H](Cc1ccc(O)cc1)C(=O)N[C@@H](Cc1ccc(O)cc1)C(=O)O (plate: PM7),6170 (active),–,4900 (active)
N[C@@H](CC(=O)O)C(=O)N[C@@H](Cc1c[nH]c2ccccc12)C(=O)O (plate: PM6),1340,–,1260
CC(C)C[C@H](N)C(=O)N[C@H](C(=O)O)C(C)C (plate: PM7),10300 (active),–,9340 (active)

Structure (SMILES),respiration area under curve [1],respiration area under curve [2],respiration area under curve [3]
CSCCC(NC(=O)C(N)C(C)C)C(=O)O (stereo unspecified) (plate: PM8),2570 (active),–,397
NC(=O)CC[C@H](NC(=O)[C@@H](N)CO)C(=O)O (plate: PM8),7790 (active),–,558
CC[C@H](C)[C@H](N)C(=O)N[C@H](C(=O)O)C(C)C (plate: PM6),2860 (active),–,545
C[C@H](NC(=O)[C@@H]1CCCN1)C(=O)O (plate: PM7),6110 (active),8890 (active),103
C[C@H](NC(=O)[C@@H](N)Cc1c[nH]c2ccccc12)C(=O)O (plate: PM7),2360 (active),5630 (active),744
CC(C)C[C@H](NC(=O)[C@@H](N)C(C)C)C(=O)O (plate: PM7),7530 (active),9770 (active),3160 (active)
CC(C)C[C@H](NC(=O)[C@@H](N)[C@@H](C)O)C(=O)O (plate: PM7),4760 (active),7920 (active),1070
CC(C)[C@@H](NC(=O)CN)C(=O)O (plate: PM8),0,–,0
CC[C@H](C)[C@H](N)C(=O)N[C@@H](C)C(=O)O (plate: PM6),2520 (active),–,88.8
CSCC[C@H](N)C(=O)N[C@@H](Cc1c[nH]c2ccccc12)C(=O)O (plate: PM7),2980 (active),–,2520 (active)
NCC(=O)N1CCC[C@H]1C(=O)O (plate: PM6),7310 (active),–,0
CSCC[C@H](N)C(=O)N[C@@H](Cc1ccc(O)cc1)C(=O)O (plate: PM8),780,1560,55.2
O=C(O)CC[C@H](NC(=O)[C@@H]1CCCN1)C(=O)O (plate: PM8),–,7660 (active),0
CC(C)[C@H](NC(=O)[C@@H](N)CCCN=C(N)N)C(=O)O (plate: PM6),–,8950 (active),7970 (active)
C[C@H](N)C(=O)N[C@@H](CCC(N)=O)C(=O)O (plate: PM8),10400 (active),11600 (active),3540 (active)
C[C@H](N)C(=O)N1CCC[C@H]1C(=O)O (plate: PM6),–,12000 (active),717
NC(=O)C[C@H](N)C(=O)N[C@@H](CCC(=O)O)C(=O)O (plate: PM6),4770 (active),–,–
CC(C)C[C@H](NC(=O)[C@@H](N)CCCN=C(N)N)C(=O)O (plate: PM6),–,9430 (active),8090 (active)
CSCC[C@H](N)C(=O)N[C@@H](CCC(=O)O)C(=O)O (plate: PM7),–,1960,0
N[C@@H](Cc1c[nH]c2ccccc12)C(=O)N[C@@H](CO)C(=O)O (plate: PM7),–,4810 (active),106
CC(C)[C@H](NC(=O)[C@@H](N)CC(N)=O)C(=O)O (plate: PM6),–,7030 (active),4910 (active)
C[C@H](N)C(=O)N[C@@H](CO)C(=O)O (plate: PM6),8180 (active),–,–
N[C@@H](CO)C(=O)N1CCC[C@H]1C(=O)O (plate: PM7),12700 (active),–,–

Structure (SMILES),respiration area under curve [1],respiration area under curve [2],respiration area under curve [3]
CSCC[C@H](N)C(=O)NCC(=O)O (plate: PM7),–,5050 (active),33.2
N[C@@H](Cc1ccccc1)C(=O)NCC(=O)O (plate: PM7),–,7630 (active),872
N[C@@H](Cc1c[nH]c2ccccc12)C(=O)N[C@@H](Cc1c[nH]c2ccccc12)C(=O)O (plate: PM7),–,1430,436
CC(C)[C@H](N)C(=O)N1CCC[C@H]1C(=O)O (plate: PM8),–,12700 (active),0
NC(N)=NCCC[C@H](N)C(=O)N[C@@H](CC(=O)O)C(=O)O (plate: PM6),7970 (active),–,–
NC(N)=NCCC[C@H](NC(=O)[C@@H](N)CCCN=C(N)N)C(=O)O (plate: PM6),8780 (active),10100 (active),9250 (active)
NC(=O)C[C@H](NC(=O)[C@@H](N)CO)C(=O)O (plate: PM8),10900 (active),12500 (active),10400 (active)
C[C@H](N)C(=O)N[C@@H](Cc1c[nH]c2ccccc12)C(=O)O (plate: PM6),–,4490 (active),3230 (active)
NC(=O)CC[C@H](NC(=O)[C@@H]1CCCN1)C(=O)O (plate: PM7),9270 (active),–,–
O=C(O)[C@H](CO)NC(=O)[C@@H]1CCCN1 (plate: PM8),–,8750 (active),1290
CC(C)C[C@H](NC(=O)[C@@H](N)CC(C)C)C(=O)O (plate: PM6),1870,3640 (active),1380
CC(C)C[C@H](NC(=O)[C@@H](N)Cc1c[nH]c2ccccc12)C(=O)O (plate: PM7),3710 (active),–,–
CSCC[C@H](NC(=O)[C@H](C)N)C(=O)O (plate: PM8),–,6360 (active),2300 (active)
NC(N)=NCCC[C@H](N)C(=O)N[C@@H](Cc1ccc(O)cc1)C(=O)O (plate: PM6),–,9840 (active),8750 (active)
CC[C@H](C)[C@H](N)C(=O)N[C@@H](CCCN=C(N)N)C(=O)O (plate: PM6),7890 (active),–,–
N[C@@H](Cc1ccccc1)C(=O)N[C@@H](Cc1ccc(O)cc1)C(=O)O (plate: PM8),–,2350 (active),881
CSCC[C@H](N)C(=O)N[C@H](C(=O)O)[C@@H](C)O (plate: PM8),–,4350 (active),211
NCC(=O)N[C@@H](Cc1ccccc1)C(=O)O (plate: PM6),2000 (active),–,–
CC(C)C[C@H](N)C(=O)N[C@@H](CC(N)=O)C(=O)O (plate: PM8),–,12400 (active),10700 (active)
CC[C@H](C)[C@H](NC(=O)[C@@H]1CCCN1)C(=O)O (plate: PM8),–,7540 (active),1
O=C(O)CC(NC(=O)C1CCCN1)C(=O)O (stereo unspecified) (plate: PM7),2970 (active),4460 (active),0
C[C@H](N)C(=O)N[C@@H](C)C(=O)O (plate: PM6),7210 (active),–,–
